Data from PubChem BioAssay AID720564 (Broad Institute, 2013).
The other results are listed elsewhere or left out. Calls of active or inactive are those of the source.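 How the source made its calls: active means luminescence drop, with half-maximal potency fitted within twice the sample's top valid dose (cut at about 70 µM in these data); inactive means the rest, including signal moving the wrong way.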

Test: dual-tagged ARNT PAS-B bead signal quenchers – biochemical, dry powder, artefact control for ARNT/TACC3 disruptor project, dose response (AID 720564)
Settings: Dual-tagged His-ARNT PASB-GST AlphaScreen artifact counter-screen

SMILES	AC50
O=C(CSc1ccc(-c2ccccn2)nn1)Nc1ccccc1	15.3 µM (active)
CCCCC(=O)NC(c1ccco1)c1ccc2cccnc2c1O (stereo not drawn)	13.8 µM (active)
COc1ccc(-c2nnc(NC(=O)c3ccc(S(=O)(=O)N4CCC(C)CC4)cc3)o2)cc1	67.7 µM (active)
